For 7 compounds, Potency results are on record in PubChem BioAssay (Tox21).

A short description of experiment [1]: Nuclear factor erythroid 2-related factor 2/antioxidant responsive element (Nrf2/ARE) small molecule agonists: qHTS cell viability counter screen in human keratinocytes (AID 1919968; active = well fitted curve in the direction sought with a large enough effect in the repeat runs; an effect the other way counts as inactive or inconclusive; note: nearly all actives have a fitted effect of over 55% in size; note: potency is the fitted concentration of half-maximal effect). The method in brief: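 Cells of the KeratinoSens line were plated at 1,500 per well and left for 5 h before compound transfer from DMSO stocks. After a 23 h incubation (37 C, 5% CO2), CellTiter-Fluor was added. Signal was taken as fluorescence intensity 1 h later.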
For orientation: In qHTS, concentration-response curves come from the screen itself.

Experiment [2] is described as follows: Nuclear factor erythroid 2-related factor 2/antioxidant responsive element (Nrf2/ARE) small molecule agonists: luciferase reporter gene qHTS assay in human keratinocytes (AID 1919969). Note: nearly all actives have a fitted effect of over 35% in size. Note: potency is the fitted concentration of half-maximal effect. For orientation: In a reporter assay the amount or activity of a reporter protein is the signal.
Experiment [3] addresses Gonadotropin-releasing hormone receptor (Homo sapiens) (UniProt P30968). The experiment in a line: Human gonadotropin-releasing hormone receptor (GnRHR) small molecule agonists, calcium flux assay in GnRHR-HEK293 cells (AID 1920063). Note: nearly all actives have a fitted effect of over 35% in size. The method in brief:
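Compounds dissolved in DMSO are pin-transferred onto dye-loaded GnRHR-HEK293 cells, which were seeded 18 h before at 37 C/5% CO2. Calcium signal is read as fluorescence intensity at 1 s intervals for 3 min.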
For orientation: Calcium assays in cells follow changes in intracellular calcium, usually with a dye or a luminescent sensor.

In experiment [4] the target is KiSS-1 receptor (Homo sapiens) (UniProt Q969F8). Description: Human kisspeptin (KISS1R) small molecule agonists, calcium flux assay in KISS1R-HEK293 cells (AID 1920064; active = well fitted curve in the direction sought with a large enough effect in the repeat runs; an effect the other way counts as inactive or inconclusive). The method in brief: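 Cell line: HEK293, stable human KISS1R. Dye loading 1 h at 37 C after 18 h culture. Read: kinetic fluorescence, 480/540 nm, 3 min at 1 s intervals.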
KiSS-1 receptor (Homo sapiens), sequence (Q969F8 whole entry, looked up): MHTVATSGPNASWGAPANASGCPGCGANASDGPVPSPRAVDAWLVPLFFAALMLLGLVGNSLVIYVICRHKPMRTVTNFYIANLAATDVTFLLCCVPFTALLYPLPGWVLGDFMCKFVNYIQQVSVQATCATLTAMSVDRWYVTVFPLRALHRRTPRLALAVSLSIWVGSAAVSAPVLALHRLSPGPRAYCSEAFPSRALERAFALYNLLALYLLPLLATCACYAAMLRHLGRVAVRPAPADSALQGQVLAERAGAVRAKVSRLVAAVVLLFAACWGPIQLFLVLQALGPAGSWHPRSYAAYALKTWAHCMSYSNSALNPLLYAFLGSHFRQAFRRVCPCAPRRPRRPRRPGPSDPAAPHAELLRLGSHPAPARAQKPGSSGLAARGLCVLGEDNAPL
Experiment [5] in a line: G protein-coupled receptor (GPCR) small molecule agonists, calcium flux assay: HEK293 wild type cell line counter screen (AID 1920065). In short, it runs like this: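 Tox21 10K compounds, 15 concentrations each in triplicate, pin-transferred in DMSO onto dye-loaded cells; kinetic read at 480/540 nm for 3 min, 1 s intervals.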
Experiment [6] in a line: p53 small molecule agonists, cell-based qHTS assay with human liver microsomes (AID 1963577).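 Note: p53 response element beta-lactamase reporter cells with liver microsomes plus NADPH.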 The method in brief:
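p53RE-bla cells; 5 h settle, 37 C/5% CO2; cpd + HLM 0.5 mg/mL + NADPH 0.5 mg/mL (final); 16 h 37 C; LiveBLAzer 2 h RT dark; fluorescence readout.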

Experiment [7] in a line: p53 small molecule agonists, cell-based qHTS assay with rat liver microsomes (AID 1963578). In short, it runs like this: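 Rat liver microsome activation: microsomes 0.5 mg/mL, NADPH 0.5 mg/mL final; p53RE-bla cells, 16 h 37 C; LiveBLAzer readout, 2 h RT dark.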
Experiment [8] can be described thus: p53 small molecule agonists, cell-based qHTS assay with human liver microsomes: qHTS cell viability counter screen (AID 1963579). Note: nearly all actives have a fitted effect of over 45% in size. Note: potency is the fitted concentration of half-maximal effect. The method in brief:
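Luminescent CellTiter-Glo read-out, 30 min at room temperature, gauged cytotoxicity in p53RE-bla cells exposed 16 h at 37 C to DMSO-dissolved compounds with metabolic activation by human liver microsomes and NADPH, each 0.5 mg/mL final.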

The nature of experiment [9]: p53 small molecule agonists, cell-based qHTS assay with rat liver microsomes: qHTS cell viability counter screen (AID 1963580). Note: nearly all actives have a fitted effect of over 45% in size. Note: potency is the fitted concentration of half-maximal effect. In short, it runs like this: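 Counter screen for cytotoxicity under metabolic activation: rat liver microsomes and NADPH, 0.5 mg/mL final each, added with compounds to p53RE-bla HCT-116 cells; 16 h at 37 C, then ATP luminescence read.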
The nature of experiment [10]: p53 small molecule agonists, cell-based qHTS assay: qHTS cell viability counter screen (AID 1963581). Note: nearly all actives have a fitted effect of over 45% in size. Note: potency is the fitted concentration of half-maximal effect. The method in brief:
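ATP content measured by luminescence in HCT-116 p53RE-bla cells treated 16 h at 37 C, same wells as the reporter screen.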

Experiment [11] concerns the target 5-hydroxytryptamine receptor 2A (Homo sapiens) (UniProt P28223). Description: 5-hydroxytryptamine receptor 2A (HTR2A) small molecule antagonists, cell-based qHTS assay (AID 1963586). Note: nearly all actives have a fitted effect of over 45% in size. The method in brief:
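CHO cells stably expressing human HTR2A were plated for 18 h at 37 C, then loaded with calcium dye for 1 h. Compounds were preincubated 5 min at room temperature before DOI (4 nM solution) was added. Kinetic fluorescence was read for 3 min.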

For experiment [12] the target is unchanged. Description: 5-hydroxytryptamine receptor 2A (HTR2A) small molecule agonists, cell-based qHTS assay (AID 1963587). Note: nearly all actives have a fitted effect of over 30% in size. The method in brief:
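HTR2A-CHO cells, plated 18 h at 37 C/5% CO2, dye-loaded 1 h at 37 C; compounds in DMSO added by pin tool (agonist mode). Intracellular calcium flux read as kinetic fluorescence on FDSS over 2 min at 1 s intervals.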

Experiment [13] has as its target Muscarinic acetylcholine receptor M1 (Homo sapiens) (UniProt P11229). Description: Cholinergic receptor muscarinic 1 (CHRM1) small molecule antagonists, cell-based qHTS assay (AID 1963588). Note: nearly all actives have a fitted effect of over 40% in size. The method in brief:
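Compounds were tested at 15 concentrations in three independent runs. Dye-loaded CHRM1-CHO cells were exposed 5 min at room temperature before stimulation by acetylcholine added at 50nM. Intracellular calcium was read kinetically on FDSS for 3 min.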

Experiment [14] has the same target. Description: Cholinergic receptor muscarinic 1 (CHRM1) small molecule agonists, cell-based qHTS assay (AID 1963589). Note: nearly all actives have a fitted effect of over 35% in size. In short, it runs like this: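 Homogeneous fluorescence calcium flux, agonist mode. Human M1-expressing CHO cells; compound dosed at 15 concentrations, three independent runs; signal sampled every 1 sec.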
Experiment [15] can be described thus: cAMP Responsive Elements (CRE) small molecule agonists, cell-based qHTS assay (AID 1963590). In short, it runs like this:
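HEK 293T cells stably bearing CRE-bla were plated at 2,000 cells per well and rested 18 h. Compounds, positive controls or DMSO were added for 3 h at 37 C. LiveBLAzer B/G substrate was then loaded for 2 h at room temperature.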

Experiment [16] is described as follows: cAMP Responsive Elements (CRE) small molecule antagonists, cell-based qHTS assay (AID 1963591; active = well fitted inhibition curve with a large enough effect in the signal ratio in the repeat runs, not every such curve was filed as active; the % refers to the signal ratio). In short, it runs like this: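 First, CRE-bla HEK293T cells settled 18 h at 37 C. Next, compound and 0.25 uM final NKH477 were applied for 3 h. Last, LiveBLAzer B/G substrate was loaded for 2 h at room temperature.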
The target in experiment [17] is Beta-2 adrenergic receptor (Homo sapiens) (UniProt P07550). Description: Adrenergic beta2 receptor (ADRB2) small molecule antagonists, cell-based qHTS assay (AID 1963592). Note: series mostly up to about 92 µM; nearly all actives have a fitted effect of over 50% in size. The method in brief: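 Assay format: CHO-ADRB2 cells, 18-20hr seeding at 37C/5% CO2, then compound plus 1nM isoproterenol agonist mix for 0.5hr RT. Homogeneous time-resolved fluorescence cAMP detection after 1hr, expressed as 665/615 nm ratio.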
Beta-2 adrenergic receptor (Homo sapiens), sequence (P07550 whole entry, looked up): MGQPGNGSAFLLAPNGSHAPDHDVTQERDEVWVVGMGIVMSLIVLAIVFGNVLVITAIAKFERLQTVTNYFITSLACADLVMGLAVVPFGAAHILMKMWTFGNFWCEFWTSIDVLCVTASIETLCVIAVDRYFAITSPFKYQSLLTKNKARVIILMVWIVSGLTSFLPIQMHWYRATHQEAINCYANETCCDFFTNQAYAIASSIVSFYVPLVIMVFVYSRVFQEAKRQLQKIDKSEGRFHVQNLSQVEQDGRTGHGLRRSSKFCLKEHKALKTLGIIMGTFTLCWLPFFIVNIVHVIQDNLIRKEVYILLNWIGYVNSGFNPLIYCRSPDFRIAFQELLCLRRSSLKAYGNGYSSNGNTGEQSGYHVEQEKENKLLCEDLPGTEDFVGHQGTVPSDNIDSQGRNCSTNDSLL

In experiment [18] the target is D(2) dopamine receptor (Homo sapiens) (UniProt P14416). The experiment in a line: Dopamine D2 receptor (DRD2) small molecule agonists, cell-based qHTS assay (AID 1963594). Note: nearly all actives have a fitted effect of over 35% in size. The method in brief: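 HEK293 cells stably expressing DRD2 were cultured 24 h at 37 C, then given Ro20-1724 (0.1 mM final) and compounds for 10 min at room temperature. NKH477 (200nM) was then added for 30 min. cAMP was read by HTRF.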
D(2) dopamine receptor (Homo sapiens), sequence (P14416 whole entry, looked up): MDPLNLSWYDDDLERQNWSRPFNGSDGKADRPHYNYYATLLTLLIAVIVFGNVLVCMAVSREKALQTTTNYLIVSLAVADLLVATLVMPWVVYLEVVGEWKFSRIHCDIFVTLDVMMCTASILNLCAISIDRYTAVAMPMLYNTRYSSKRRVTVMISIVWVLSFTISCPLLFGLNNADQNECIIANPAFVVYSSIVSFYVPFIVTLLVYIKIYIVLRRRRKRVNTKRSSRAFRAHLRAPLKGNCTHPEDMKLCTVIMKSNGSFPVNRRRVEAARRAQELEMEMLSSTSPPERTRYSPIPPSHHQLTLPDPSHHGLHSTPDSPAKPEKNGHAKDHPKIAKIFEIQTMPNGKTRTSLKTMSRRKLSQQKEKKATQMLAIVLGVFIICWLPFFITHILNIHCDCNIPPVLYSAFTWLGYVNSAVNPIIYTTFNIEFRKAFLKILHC

For experiment [19] the target is unchanged. The experiment in a line: Dopamine D2 receptor (DRD2) small molecule antagonists, cell-based qHTS assay (AID 1963595; active = well fitted inhibition curve with a large enough effect in the signal ratio in the repeat runs, with a control signal flat; the % refers to the signal ratio). In short, it runs like this: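 HEK293 cells stably expressing DRD2 were preincubated with 0.1 mM Ro20-1724, then with compound for 10 min at room temperature. Cells were stimulated with 200 nM NKH477 plus 12 nM quinpirole for 30 min, and cAMP was read by HTRF.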

Experiment [20] in a line: p53 small molecule agonists, cell-based qHTS assay (AID 1963582; active = well fitted activation curve with a large enough effect in the signal ratio in the repeat runs, not every such curve was filed as active; the % refers to the signal ratio). The method in brief:
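16 h compound exposure (37 C) of p53 response element–bla cells, preceded by 5 h recovery at 37 C/5% CO2; read-out via LiveBLAzer B/G FRET substrate, 2 h RT, fluorescence intensity.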

Several values for one entry are separate records, joined by “and”; a condition that tells them apart may be missing. Identical values can stand only once. Records with an inconclusive call do not appear. Activity calls are given as the source filed them. Unless noted, calls come from the whole dose curve.

Gonadotropin-releasing hormone receptor (Homo sapiens), sequence (P30968 whole entry, looked up): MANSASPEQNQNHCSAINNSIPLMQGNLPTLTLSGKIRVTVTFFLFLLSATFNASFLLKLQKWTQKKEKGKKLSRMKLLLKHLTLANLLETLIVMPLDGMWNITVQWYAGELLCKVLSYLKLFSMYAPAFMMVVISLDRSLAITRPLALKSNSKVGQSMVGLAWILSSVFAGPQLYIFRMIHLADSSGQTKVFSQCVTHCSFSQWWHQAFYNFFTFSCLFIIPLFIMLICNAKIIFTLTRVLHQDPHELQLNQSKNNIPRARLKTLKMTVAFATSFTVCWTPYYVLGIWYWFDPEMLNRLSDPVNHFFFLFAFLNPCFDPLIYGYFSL
Muscarinic acetylcholine receptor M1 (Homo sapiens), sequence (P11229 whole entry, looked up): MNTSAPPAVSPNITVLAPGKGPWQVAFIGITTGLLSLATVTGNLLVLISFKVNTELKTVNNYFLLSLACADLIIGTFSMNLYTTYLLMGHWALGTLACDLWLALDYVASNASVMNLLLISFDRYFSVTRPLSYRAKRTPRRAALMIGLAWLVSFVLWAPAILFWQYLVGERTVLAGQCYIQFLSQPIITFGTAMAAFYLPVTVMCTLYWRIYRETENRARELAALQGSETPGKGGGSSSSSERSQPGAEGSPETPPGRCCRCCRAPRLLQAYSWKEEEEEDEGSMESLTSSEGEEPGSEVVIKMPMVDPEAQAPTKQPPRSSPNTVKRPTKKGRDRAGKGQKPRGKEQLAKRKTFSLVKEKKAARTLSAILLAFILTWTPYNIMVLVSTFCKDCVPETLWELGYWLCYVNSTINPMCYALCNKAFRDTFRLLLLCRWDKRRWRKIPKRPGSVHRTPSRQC
5-hydroxytryptamine receptor 2A (Homo sapiens), sequence (P28223 whole entry, looked up): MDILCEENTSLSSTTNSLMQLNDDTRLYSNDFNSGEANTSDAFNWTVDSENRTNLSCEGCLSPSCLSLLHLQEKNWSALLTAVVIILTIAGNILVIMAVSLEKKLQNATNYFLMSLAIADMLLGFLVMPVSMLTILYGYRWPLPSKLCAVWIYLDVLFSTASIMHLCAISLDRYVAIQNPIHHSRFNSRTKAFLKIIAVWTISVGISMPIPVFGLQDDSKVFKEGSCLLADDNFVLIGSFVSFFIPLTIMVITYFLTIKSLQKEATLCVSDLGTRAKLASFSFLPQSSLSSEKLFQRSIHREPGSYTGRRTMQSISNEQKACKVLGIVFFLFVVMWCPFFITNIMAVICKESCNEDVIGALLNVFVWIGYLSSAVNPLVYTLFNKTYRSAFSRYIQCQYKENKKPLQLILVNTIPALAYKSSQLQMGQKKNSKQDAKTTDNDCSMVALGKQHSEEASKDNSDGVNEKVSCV

Turning to `O=C(CBr)c1ccc(O)cc1`, the Potency result in experiment [1], in [3], in experiment [4], in experiment [5], in experiment [6] and in [7] was “inactive” each time. The Potency result in experiment [8], in experiment [9], in experiment [10], in [11], in experiment [12] and in experiment [13] was “inactive” in each case. In addition, the Potency result in experiment [14], in [15], in experiment [16], in experiment [17], in [18] and in [19] was “inactive” each time. Moreover, the Potency in [2] is 68.6 µM (active).
With `O=[N+]([O-])c1cc([As](=O)(O)O)ccc1O`, the Potency result in [1], in experiment [2], in experiment [3], in [4], in experiment [5] and in experiment [6] was “inactive” each time. In addition, the Potency entry in experiment [7], in [8], in experiment [9], in experiment [10], in experiment [20] and in experiment [15] was “inactive” in each case. The Potency result in experiment [16], in experiment [17], in experiment [18] and in experiment [19] was “inactive” throughout.
As to `CN(C)CCc1ccc(O)cc1`, the Potency entry in experiment [1], in experiment [2], in [3], in [4], in [5] and in experiment [6] was “inactive” throughout. Further, the Potency entry in experiment [7], in [8], in [9], in experiment [10], in [11] and in experiment [12] was “inactive” in each case. Also, the Potency entry in [13], in experiment [14], in experiment [15], in experiment [16], in [17] and in [18] was “inactive” throughout. The Potency result in [19] is “inactive”.
In the case of `C1CCC(NC2CCCCC2)CC1`, the Potency entry in experiment [1], in experiment [2], in experiment [3], in experiment [4], in experiment [5] and in experiment [6] was “inactive” each time. Further, the Potency result in experiment [7], in [8], in experiment [9], in experiment [10], in experiment [11] and in experiment [12] was “inactive” throughout. The Potency entry in [13], in [14], in [16], in experiment [17] and in experiment [19] was “inactive” throughout.
For the compound `O=C(O)CCCc1ccc(N(CCCl)CCCl)cc1`, the Potency result in experiment [1], in experiment [2], in experiment [3], in [4], in [5] and in experiment [6] was “inactive” each time. Also, the Potency entry in [7], in experiment [8], in [9], in experiment [10], in [20] and in [15] was “inactive” in each case. Further, the Potency entry in [17], in experiment [18] and in experiment [19] was “inactive” in each case.
Turning to `O=[N+]([O-])c1ccc(Cl)c([N+](=O)[O-])c1`, the Potency in experiment [1] is 24.7 µM (active) and 43.3 µM (active); in experiment [2], 15.6 µM (active); in experiment [8], 36.9 µM (active) and 40.8 µM (active); in [9] it was 40.8 µM (active); in experiment [10] it was 26.1 µM (active). Besides, the Potency result in experiment [3], in experiment [4], in experiment [5], in experiment [6], in [7] and in [11] was “inactive” in each case. Besides, the Potency result in experiment [12], in [13], in experiment [14], in [18] and in experiment [19] was “inactive” in each case.
As for `CC(O)CN(CC(C)O)CC(C)O` (stereo not given), the Potency result in experiment [1], in experiment [2], in [3], in [4], in experiment [5] and in experiment [6] was “inactive” each time. Also, the Potency entry in [7], in [8], in [9], in [20], in experiment [11] and in [12] was “inactive” throughout. The Potency entry in experiment [13], in experiment [14], in experiment [15], in [16], in experiment [17] and in [19] was “inactive” each time.
